MPTP block: inhibitors of mitochondrial permeability transition pore. 1.4% of 360,000 active. inhibition, % at 10 µM. isolated mouse mitochondria, Ca2+ swelling absorbance, 30 min;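 active = inhibition of 50% or more, scaled per plate between neutral and stimulator controls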
Calb FLC: C. albicans growth modulation with fluconazole; C. albicans CaCi-2 (fluconazole-resistant clinical isolate) + fluconazole, Alamar Blue growth, 48 h; growth inhibition, % (concentration not given with the values); 0.57% of 300,000 active; AID 1979;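 active = growth inhibition above about 58% in most replicates, limit read from the data, passing the limit was not always enough; inconclusive = exactly half the replicates above a set limit; inactive = most replicates below a set limit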;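 also: all wells also contain fluconazole at 8 µg/ml as a sub-toxic cotreatment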
CSC inhib: cancer stem cell inhibition; cancer stem cell-like cells viability, luminescence; inhibition, % at 7.5 µM; 1.1% of 300,000 active; in the data active = inhibition above about 75%; inconclusive = no clear call, values can overlap the other calls; tested in HMLE shEcad cells
Beta cell apopt: beta cell apoptosis inhibition | protection from apoptosis, % (no concentration beside the values) | INS-1E cytokine-induced death, ATP luminescence, 48 h; percent of positive-control rescue, neutral wells zero | AID 435005 | 0.8% of 300,000 active;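 active = Every replicate reaches about 75%, or at least half do and their mean reaches it too, limit read from the data; inconclusive = At least half of replicates reach the limit but their mean does not; inactive = Under half of replicates reach the limit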;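 also: higher means more ATP so stronger rescue from cytokine killing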
SKKanGAS inh: SKKanGAS growth inhibition; S. pyogenes SKKanGAS, kanamycin growth, BacTiter-Glo, 6 h; 1.3% of 300,000 active; inhibition, % at 7.5 µM;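 active = mean replicate score, as percent of positive control median, at least 50; inconclusive = mean below 50 but one replicate at or above 50; inactive = mean and every replicate below 50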;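 also: strain carries kanamycin resistance gene driven by streptokinase promoter and grows in 40 µg/ml kanamycin; loss of luminescence reflects streptokinase promoter inhibition or plain growth inhibition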
Mdm2-MdmX inh: human Mdm2/MdmX binding inhibition | O15151+Q00987 | SaOS-2 split-luciferase Mdm2/MdmX complementation, luminescence | inhibition, % at 8 µM | 3% of 330,000 active;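 active = inhibition of at least 50% at 8 µM in the primary screen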
Target sequence (O15151 whole entry, looked up): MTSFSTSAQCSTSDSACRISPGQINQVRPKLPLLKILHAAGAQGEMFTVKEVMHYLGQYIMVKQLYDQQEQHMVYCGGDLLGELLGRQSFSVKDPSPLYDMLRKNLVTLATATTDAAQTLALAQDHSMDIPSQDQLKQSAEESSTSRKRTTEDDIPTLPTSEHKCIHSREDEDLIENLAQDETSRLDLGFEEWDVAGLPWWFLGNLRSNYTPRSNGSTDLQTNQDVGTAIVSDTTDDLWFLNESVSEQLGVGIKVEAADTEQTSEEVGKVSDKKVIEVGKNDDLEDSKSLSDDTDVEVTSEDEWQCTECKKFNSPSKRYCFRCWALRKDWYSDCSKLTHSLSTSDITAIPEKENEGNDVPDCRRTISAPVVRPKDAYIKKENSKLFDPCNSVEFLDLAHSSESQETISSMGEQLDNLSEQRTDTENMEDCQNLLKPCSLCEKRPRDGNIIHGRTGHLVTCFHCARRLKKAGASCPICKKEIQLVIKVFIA
Target sequence (Q00987 whole entry, looked up): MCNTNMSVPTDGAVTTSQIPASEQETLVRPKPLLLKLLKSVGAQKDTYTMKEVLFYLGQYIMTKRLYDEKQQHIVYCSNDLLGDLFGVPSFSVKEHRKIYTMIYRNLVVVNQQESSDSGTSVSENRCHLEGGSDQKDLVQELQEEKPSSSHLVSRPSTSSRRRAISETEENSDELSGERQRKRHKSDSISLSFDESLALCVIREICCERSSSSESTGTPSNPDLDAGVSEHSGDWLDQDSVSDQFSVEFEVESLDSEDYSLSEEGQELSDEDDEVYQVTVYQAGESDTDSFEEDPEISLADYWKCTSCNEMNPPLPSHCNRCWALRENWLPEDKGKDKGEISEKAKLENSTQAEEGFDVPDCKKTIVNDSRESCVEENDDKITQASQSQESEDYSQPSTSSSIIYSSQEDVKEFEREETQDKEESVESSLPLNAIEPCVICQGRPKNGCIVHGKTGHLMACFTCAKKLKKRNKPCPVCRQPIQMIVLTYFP
Mdm2 MdmX conf: confirmation of human Mdm2/MdmX interaction inhibitors | shares compounds with Mdm2-MdmX inh | Mdm2-MdmX binding, luminescent assay | inhibition, % at 8 µM | 55% of 10,000 active; in the data active = inhibition above about 40%
Full FLuc ctr: inhibits full-length luciferase, flagging false Mdm2/MdmX hits; shares compounds with Mdm2-MdmX inh; SaOS-2 full-length luciferase counterscreen, luminescence; inhibition, % at 8 µM; 77% of 6,200 active; AID 504607;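 active = mean inhibition at 8 µM reaching about 37%, which flags the compound as non-specific, limit read from the data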;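 also: p53-null SaOS-2 cells with luciferase driven by a doxycycline-inducible promoter; compound on cells about two nights before reading with doxycycline added after day one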
Numbers stand for hits; 0 = inactive; ? = inconclusive; - = no result shown; ! = not confirmed by another sample. In the library only some 5.4% were active in any assay of this set; here they are far more common.

SMILES	MPTP block	Calb FLC	CSC inhib	Beta cell apopt	SKKanGAS inh	Mdm2-MdmX inh	Mdm2 MdmX conf	others
C=CCNC(=O)c1c(O)c2cccc3c2n(c1=O)CCC3	0	0	0	-	0	66	56	Full FLuc ctr=53
Cc1cccc(OCc2nnc(SC(C)C(=O)Nc3ccc(N4CCOCC4)cc3)o2)c1 (stereo unspecified)	0	-	-	0	-	0	-
O=[N+]([O-])c1cc(S(=O)(=O)NCCCN2CCOCC2)ccc1Cl	0	0	0	0	0	0	-
COc1ccc(/C=C2/Sc3ccc(C(=O)NCCCN4CCOCC4)cc3NC2=O)cc1OC	0	0	0	-	0	75.8	0
CC(C)CC(=O)NC(Nc1ccccc1F)C(Cl)(Cl)Cl (stereo unspecified)	0	0	0	0	0	0	-
COc1ccc(CCN2C(=O)CSC2=S)cc1OC	0	0	0	0	0	84.9	84.5	Full FLuc ctr=40.4
CCOC(=O)c1ccc(NC(=S)Nc2cccc(C)n2)cc1	0	0	0	0	0	0	-
O=C(c1ccccc1)c1ccc(OCCCCN2CCCCC2)cc1	0	0	0	0	0	0	-
C#CC[N+](C)(C)CCCCCCCCCC	0	0	0	0	0	71	68	Full FLuc ctr=56
Cc1ccc(S(=O)(=O)NC(=O)Nc2ccccc2)cc1	0	0	0	0	0	0	-
CCN(CC)CCCN(C(=O)c1ccccc1C)c1nc(-c2ccc(OC)cc2)cs1	0	0	0	0	0	0	-
COc1ccc(/C(C)=N/NC(=O)c2nnn(-c3nonc3N)c2-c2cccs2)cc1	0	0	0	0	0	59.5	0
CC(C)C1N(C(=O)CN2CCCCC2)CCN1S(=O)(=O)c1ccccc1 (stereo unspecified)	0	0	0	0	0	0	-
COc1ccc(N(CC(=O)NCCc2ccccc2)C(=O)c2csnn2)cc1	0	0	-	0	0	0	-
Oc1ccc2ccccc2c1/C=N/Nc1nnc(-c2ncc[nH]2)c2ccccc12	0	108	100	107	97	81	83	Full FLuc ctr=55
CC(=O)Nc1nonc1-c1nc2ccccc2n1CCC(C)C	0	0	0	0	0	56	50	Full FLuc ctr=45
C=C(C)C1Cc2c(C)nn(-c3nc(C)cc(C)n3)c2C1 (stereo unspecified)	0	0	0	0	56	55	0
c1ccc(Cn2c(CN3CCCC3)nc3ccccc32)cc1	0	0	0	-	0	0	-
O=C(COC(=O)c1ccc(O)cc1)Nc1ccc(S(=O)(=O)N2CCOCC2)cc1	0	-	0	0	-	0	-
O=C(Nc1cccc(-c2cnc3ccccc3n2)c1)c1cccc(NC(=O)c2ccco2)c1	0	0	-	0	0	68	65	Full FLuc ctr=88
CCN1CC(CN(C)Cc2nc(-c3ccc(C(F)(F)F)cc3)no2)CC1=O (stereo unspecified)	0	0	0	0	0	0	-
COc1ccc2[nH]c3c(c2c1)CCN1C(=O)C(CC(=O)NCCC2=CCCCC2)C[C@H](C(=O)N2CCOCC2)[C@@]31CCC1CCCC1 (stereo partly specified)	0	-	-	-	-	0	-
COc1cc2c(OC(C)=O)c3c(c(-c4ccc5c(c4)OCO5)c2cc1OC)C(=O)OC3	0	0	0	0	0	85.5	74.3	Full FLuc ctr=47.9
COc1ccc(-n2nc(C(=O)NCC(=O)N3CCN(c4ccccn4)CC3)c3ccccc3c2=O)cc1Cl	0	0	0	0	0	0	-
COc1ccc(Cl)cc1C(=O)O/N=C(\N)c1ccc(Cl)cc1	0	0	0	0	0	71	45	Full FLuc ctr=81
SMILES	MPTP block	Calb FLC	CSC inhib	Beta cell apopt	SKKanGAS inh	Mdm2-MdmX inh	Mdm2 MdmX conf	others
CCCCCC[N+](C)(C)CCSSCC[N+](C)(C)CCCCCC	0	0	0	0	0	0	-
O=C(Cc1cccs1)NCCSc1c(-c2ccc(Cl)cc2)[nH]c2ccccc12	0	0	0	0	0	77	0
COc1ccc(-c2oc(NC(=O)CSc3nncn3C)c(C#N)c2-c2ccc(OC)cc2)cc1	0	0	0	0	0	63	54	Full FLuc ctr=70
O=C(CSc1nc2cc([N+](=O)[O-])ccc2n1-c1ccccc1)NCc1ccc2c(c1)OCO2	0	0	0	0	0	56	0
O=[N+]([O-])c1cc(S(=O)(=O)NCCN2CCOCC2)ccc1Sc1nnnn1-c1ccccc1	0	0	0	0	0	65.6	49.7	Full FLuc ctr=0
Cc1onc(-c2c(Cl)cccc2Cl)c1C(=O)OCC(=O)c1ccccc1	0	0	0	0	0	0	-
O=S(=O)(N(Cc1ccccc1)[C@H](CO)Cc1ccccc1)N(Cc1ccccc1)[C@H](CO)Cc1ccccc1	0	-	-	0	-	0	-
NC(=NCCCCCCN=C(N)/N=C(\N)Nc1ccc(Cl)cc1)/N=C(\N)Nc1ccc(Cl)cc1	0	106	78!	120	103	91	66	Full FLuc ctr=57
COc1ccc(/C=N\NC(=O)c2ccccc2OC)cc1COc1c(F)c(F)c(F)c(F)c1F	0	0	0	0	0	0	-
Clc1ccc(CN2CCc3c([nH]c4ccccc34)C2)cc1Cl	0	0	124	0	0	96	0	Full FLuc ctr=48
CC(=O)Nc1ccc(N=Cc2c(O)c3ccccc3oc2=O)cc1	0	0	0	0	0	53.2	0
O=C(O)CC/C(=C\c1ccc(Cl)c([N+](=O)[O-])c1)c1nc2ccccc2s1	0	0	0	0	0	0	-
CCN(CC)CCCN(C(=O)c1ccccc1F)c1nc(-c2ccc(OC)cc2)cs1	0	0	0	0	0	50	42	Full FLuc ctr=69
CC(C)c1ccc(-c2csc3ncnc(N4CCN(C)CC4)c23)cc1	0	0	0	0	0	58	57	Full FLuc ctr=39
CCOc1ccccc1NS(=O)(=O)c1ccc(-c2cnc(C3CC3)o2)cc1	0	0	0	0	0	73	56	Full FLuc ctr=117
O=C(NCc1ccc(Cl)cc1)Nc1ccc(F)cc1	0	0	0	0	0	0	-
COCCSc1ccccc1C(=O)N1CCN(Cc2ccccc2)CC1	0	0	0	0	0	0	-
CC(=O)Nc1ccc(Nc2nc(-c3c(C)nc4ccccn34)cs2)cc1	0	0	0	0	0	66	47	Full FLuc ctr=66
COc1ccc(N/C=C/C(=O)c2sc(-c3ccccc3)nc2C)cc1	0	0	0	0	0	58.7	0	Full FLuc ctr=98.5
CCCOC(=O)c1ccc(Oc2c(-c3ccc(OCC)cc3O)n[nH]c2C)cc1	0	0	137	0	62	71	0
Cc1cccc2cc(CN(C(=O)c3cnccn3)C3CCCCC3)c(Cl)nc12	0	0	0	0	0	84	83	Full FLuc ctr=36
O=C(O)[C@@H]1CC(O)CN1C(=O)CCc1c[nH]c2ccccc12 (stereo partly specified)	0	0	0	0	0	0	-
COc1ccc(NC(=O)CSc2nc(C3CC3)nc3ccccc23)cc1	0	0	-	0	0	59.7	0
CC(C)CCn1c(Sc2nc3ccccc3o2)nc2c1c(=O)[nH]c(=O)n2C	0	0	0	0	0	61	46	Full FLuc ctr=41
COc1ccccc1CNC(=O)Cc1csc(NC(=O)Nc2ccccc2OC)n1	0	0	-	0	0	0	-
O=C1CN(S(=O)(=O)c2ccc(F)cc2)CC(=O)N1CCc1ccccc1	-	0	-	-	0	-	-

Compound activity: PubChem BioAssay, several laboratories
